Screening data (PubChem BioAssay)
Only some compounds are listed: those with a hit (about 4.5% of all), similar ones and a draw of the others.
SKKanGAS inh: blocks kanamycin growth of S. pyogenes SKKanGAS strain; BacTiter-Glo, 6 h; inhibition, % at 7.5 µM; 300,000 tested, 1.3% active;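 active = mean replicate score, as percent of positive control median, at least 50; inconclusive = mean below 50 but one replicate at or above 50; inactive = mean and every replicate below 50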;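 also: strain carries kanamycin resistance gene driven by streptokinase promoter and grows in 40 µg/ml kanamycin; loss of luminescence reflects streptokinase promoter inhibition or plain growth inhibition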
tim10-1 inh: inhibits growth of tim10-1 mutant yeast. S. cerevisiae tim10-1 ts strain growth, BacTiter-Glo, 24 h. inhibition, % at 20 µM. 330,000 tested, 2.2% active. AID 463190;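 active = inhibition of at least 40%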;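 also: mutant grown at 25 °C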
NALP3 yeast inh: blocks the NALP3 inflammasome reconstituted in yeast. Yeast reconstituted NLRP3/ASC/caspase-1, beta-gal luminescence, 24 h. inhibition, % at 10 µM. 330,000 tested, 0.39% active. AID 2825;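 active = inhibition of 50% or more; inactive = inhibition below 50%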
PfHsp90 set2: growth inhibition of yeast expressing Plasmodium Hsp90; S. cerevisiae expressing PfHsp90, BacTiter-Glo ATP, 48 h; yeast lacking PDR1 and PDR3 efflux regulators; inhibition, % at 9.4 µM; 310,000 tested, 0.32% active; AID 504621;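 active = every replicate shows inhibition above about 80%, whatever the replicate mean, limit read from the data; inconclusive = mean inhibition reaches the set limit but some replicate falls short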
tim23-1 inh: tim23-1 yeast growth inhibition | S. cerevisiae tim23-1 growth, BacTiter-Glo luminescence, 24 h | inhibition, % at 20 µM | 330,000 tested, 1.3% active;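 active = growth inhibition of the mutant yeast at or above 50%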;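 also: temperature-sensitive mutant grown at 25 °C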
TIM10 inh: growth inhibitors of TIM10 yeast strain. 330,000 tested, 1.4% active. inhibition, % at 10 µM. S. cerevisiae TIM10 strain growth, BacTiter-Glo luminescence, 24 h;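 active = inhibition of 40% or more at the single tested concentration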;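 also: wild-type TIM10 isogenic control strain grown at permissive 25 °C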
NALP3 yeast conf: confirmation of NALP3 inhibitors in yeast | yeast expressing human NALP3, luminescence | AID 435006 | 1,300 tested, 81% active | shares compounds with NALP3 yeast inh | inhibition, % at 10 µM; in the data active = inhibition above about 48%
Casp1 ASC ctr: active in yeast caspase-1-ASC counter-screen for NALP3 inhibitors; 1,000 tested, 66% active; inhibition, % at 10 µM; yeast expressing Caspase-1-ASC, luminescence counter screen; shares compounds with NALP3 yeast inh
NALP3 yeast rt: yeast NALP3 inhibition, confirmed on retest; shares compounds with NALP3 yeast inh; yeast expressing human NALP3, luminescence read-out; inhibition, % at 10 µM; 1,000 tested, 53% active; AID 488794
tim10-1 conf: confirmation of tim10-1 mutant yeast growth inhibitors; S. cerevisiae tim10-1 ts strain growth, BacTiter-Glo, 24 h; AID 463213; inhibition, % at 20 µM; 7,400 tested, 56% active; shares compounds with tim10-1 inh;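 active = inhibition of yeast growth at or above a set limit in either of two repeat tests at 20 µM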;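 also: tim10-1 mutant grown at permissive 25 °C to find synthetic lethal compounds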
TIM10 conf: confirmation of TIM10 yeast growth inhibitors | shares compounds with TIM10 inh | S. cerevisiae tim10 strain growth, BacTiter-Glo luminescence, 24 h | inhibition, % at 10 µM | 4,600 tested, 63% active;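 active = inhibition of yeast growth at or above a set limit in either of two replicates at 10 µM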; also: this counterscreen used the strain with wild-type TIM10
A number is an active result; i = inactive; ? = inconclusive; nt = no result given. Rule as the data show it, unless noted: active = inhibition above about 50%; inactive = the rest.

SMILES | SKKanGAS inh | tim10-1 inh | NALP3 yeast inh | PfHsp90 set2 | tim23-1 inh | TIM10 inh | NALP3 yeast conf | Casp1 ASC ctr | NALP3 yeast rt | TIM10 conf | others
CNS(=O)(=O)c1ccc(C(=O)NCC(=O)NCCC(c2ccccc2)c2ccccc2)cc1 | nt | i | i | i | i | i | nt | nt | nt | nt
COc1cc2c(cc1NC(=O)C(C)OC(=O)c1ccc(S(=O)(=O)Nc3ccccc3Cl)cc1)oc1ccccc12 (stereo not given) | i | i | i | i | i | i | nt | nt | nt | nt
CCCCCCCCCCCCCCCC[n+]1ccc(C(N)=O)cc1 | nt | i | 53 | 104 | i | 48 | i | nt | nt | i
O=C(NC(=S)Nc1cccc([N+](=O)[O-])c1)C1CCCC1 | i | 54 | 54 | i | i | 47 | 73 | 60 | 58 | 52 | tim10-1 conf=45
O=C(CCS(=O)(=O)c1ccccc1)N(CCCN1CCOCC1)c1nc2c(F)cccc2s1 | i | i | 57 | i | i | 66 | 72 | i | 53 | 70
Cc1ccc(C(=O)Cn2cnc3ccccc3c2=O)cc1C | i | i | 63 | i | i | 53 | 78 | 55 | 54 | 34
S=c1[nH]nc(CCc2ccccc2)n1Cc1ccccc1 | i | i | i | i | i | i | nt | nt | nt | nt
CCOc1ccccc1NC(=O)CSc1nc2[nH]ncc2c(=O)[nH]1 | i | i | i | i | i | i | nt | nt | nt | nt
O=C(Nc1cccc(F)c1)c1ccc2c(c1)OCO2 | i | i | 65 | i | i | 50 | 65 | 68 | 62 | i
CC(C)CCOc1cccc(OCC(=O)Nc2ccncc2)c1 | i | i | 66 | 103 | i | 56 | 78 | 86 | 60 | 50
COc1ccc(OC)c(S(=O)(=O)n2nnc3ccccc32)c1 | i | i | i | i | i | i | nt | nt | nt | nt
NNC(=O)c1ccc2nc(-c3ccc(Br)cc3)cn2c1 | i | i | 53 | i | i | 40 | 70 | nt | nt | i
C=CCC[C@@H](Cc1ccc(F)cc1)C(=O)O[C@H](CNC(=O)[C@@H](CC=C)CC(=O)N[C@H](CO)Cc1ccccc1)c1ccccc1 | nt | i | i | nt | i | i | nt | nt | nt | nt
CCCCN(C(=O)c1ccc2c(c1)S(=O)(=O)N=C1CCCCCN12)c1c(N)n(CC(C)C)c(=O)[nH]c1=O | nt | nt | nt | i | nt | nt | nt | nt | nt | nt
CCCCNC(=O)[C@]1(C)CCC[C@@]2(C)C3CC[C@@]4(C)C[C@]3(CCC21)CC4=O (stereo not given in full) | nt | i | 54 | i | i | 59 | 50 | 60 | 53 | i
C=CCc1c(C)c(C#N)c2nc3ccccc3n2c1NCCN(C)C | i | 49 | 54 | 109 | i | 80 | 81 | 78 | i | 85 | tim10-1 conf=60
O=c1c2sc(-c3ccccc3)cc2nc2n1CCC2 | ? | 64 | 55 | i | i | 78 | i | i | i | 73 | tim10-1 conf=65
COC(=O)c1cc(-c2cccc([N+](=O)[O-])c2)c2c(=O)n(C)c(=O)n(C)c2n1 | i | i | i | i | i | i | nt | nt | nt | nt
O=C(N/N=C/c1cccs1)c1ccc2ccccc2c1 | i | i | 66 | i | i | 47 | 81 | 68 | 66 | i
CC(=O)c1cc2c(cc1NC(=O)CCn1cnnn1)OCO2 | i | i | i | i | i | i | nt | nt | nt | nt
NC(=O)c1ccccc1Nc1nc(NCCO)nc(N2CCCC2)n1 | i | i | i | i | i | i | nt | nt | nt | nt
COc1ccc(-n2cnc3cc(NC(=O)c4ccco4)ccc32)cc1 | i | i | 58 | i | i | 66 | 80 | 62 | 70 | 54
Cc1cc(C)c2nc(NC(=O)C3CSC4(C)CCC(=O)N34)sc2c1 (stereo not given) | nt | i | i | i | i | i | nt | nt | nt | nt
COc1ccc(C(=O)NNC(=S)NC(=O)c2ccc(Cl)cc2)cc1 | 79 | i | 54 | i | i | 42 | 58 | 60 | 58 | i
Oc1c(/C=N/c2ccccn2)sc2ccccc12 | i | i | 65 | i | i | 69 | 76 | i | 70 | 62
